Shown are actives, neighbours in structure and some others; about 2.5% of the full set was active somewhere.
aSyn rescue – rescues yeast growth from alpha-synuclein toxicity; Potency, µM (top dose mostly 46.1 µM), hits mostly activators; hit rate 0.14% among 370,000; Yeast expressing alpha-synuclein, growth rescue, BacTiter-Glo, 24 h; note: nearly all actives have a fitted effect of over 65% in size
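Screening used galactose-induced yeast with toxic alpha-synuclein levels, exposed to compound for 24 hr at 30 deg C. Cell growth, read with BacTiter-Glo luminescence, gave the measured signal.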
Akt phos inh – Akt phosphorylation inhibition | hit rate 0.32% among 360,000 | activity change, % for hits at 50 µM | Neuro2A IGF-stimulated pAkt S473 HTRF, 20 min; active compounds read low | AID 651550; in the data active = activity change below about -80%; inconclusive = mostly about -51% to -80%
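Neuro2A cells (4,500/well, DMEM with 0.5% FBS) were treated with compound at a single 50 µM final concentration, stimulated with 6 nM IGF for 20 min at 37 °C, and lysed. Phospho-Akt Ser473 was read by HTRF as 665/615 ratio ×10^4.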
Mito fusion yeast – inhibitors of mitochondrial division or activators of mitochondrial fusion; S. cerevisiae fusion-defective mutant growth rescue, CellTiterGlo 48 h; Potency, µM (titrated, usually from 46.1 µM), most hits filed as activators; hit rate 0.23% among 320,000; note: nearly all actives have a fitted effect of over 45% in size
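Luminescent cell viability in 1536-well qHTS format served as the measure of rescued growth in ts fusion-mutant S. cerevisiae cultured on non-fermentable YPEG for 48 hours at 37C.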
Apoferritin bind – candidate novel general anesthetic via apoferritin binding. apoferritin/1-aminoanthracene competitive binding, fluorescence. Potency, µM (highest dose often 77.5 µM), usual class: inhibitors. hit rate 0.074% among 350,000. AID 485281; note: nearly all actives have a fitted effect of over 20% in size
Target sequence (P02791 2-175 limits assumed): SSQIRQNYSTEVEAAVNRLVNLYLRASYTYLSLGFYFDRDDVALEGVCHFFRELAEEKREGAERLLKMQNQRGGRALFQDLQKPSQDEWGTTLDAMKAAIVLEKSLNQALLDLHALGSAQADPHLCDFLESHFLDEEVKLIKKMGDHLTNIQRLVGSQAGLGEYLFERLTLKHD
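Probe: 1-aminoanthracene (50% saturated, PBS). Protein: horse-spleen apoferritin, 10 uM. Incubation: 10 min, room temperature. Detection: 380 nm excitation, 535 nm emission. Analysis: normalized response, four-parameter Hill.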
CCT chaperon mod – modulators of cytosolic chaperonin (CCT/TRiC) activity. purified chaperonin ATPase assay, HTRF ADP detection, 30 min. activity change, % (test concentration not listed), hits read low. hit rate 0.3% among 360,000. AID 651819; in the data active = activity change below about -30%
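TRiC (40 or 20 nM final, by batch activity) in 30 mM Tris pH 7.4, 100 mM KCl, 5 mM MgCl2, 1 mM DTT was treated with compound at 76 uM single dose, then 10 uM ATP, 30 min at 37 °C. ADP was read by HTRF Transcreener.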
TDP43 rescue – TDP-43 toxicity inhibition in yeast; hit rate 1.8% among 410,000; Potency, µM (top dose mostly 46.1 µM), usual class: activators; AID 652104; TDP-43 expressing yeast growth rescue, BacTiter-Glo, 24 h; note: nearly all actives have a fitted effect of over 50% in size
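Galactose-induced TDP-43 yeast, OD600=0.02, compound pinned; 24 hr, 30 deg C; BacTiter-Glo luminescence for growth. Inhibitors of TDP-43 toxicity read as activators.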
Numbers stand for hits; i = inactive; ? = inconclusive; nt = no result given; [ ] = remark or other dose. Unless noted, calls come from the whole dose curve; as a rule, active = well fitted curve in the direction sought with a large enough effect; inconclusive = small, poorly fitted or top-dose-only effect, or another doubt; inactive = no such curve, though single readings can be large; an effect the other way counts as inactive or inconclusive.

SMILES | aSyn rescue | Akt phos inh | Mito fusion yeast | Apoferritin bind | CCT chaperon mod | TDP43 rescue
CCCCCCCSc1nsc(N)n1 | i | i | ? | ? | i | 13µM
CC1(C(=O)Nc2ccccc2F)CCN1C(=O)Cc1cc(F)ccc1F (stereo not drawn) | i | i | nt | nt | i | 7.08µM
COc1ccc(Cl)cc1S(=O)(=O)NC(C)C(=O)NCc1ccncc1 (stereo not drawn) | i | i | i | i | -66 | i
CN(C)CCCNc1cc(C(C)(C)C)nc2c(-c3ccc(Cl)cc3)cnn12 | i | i | i | i | i | i
CCOC(=O)c1cc(C)n(CC2CCC(C(=O)Nc3ccc(Cl)cc3)CC2)c1C (stereo not drawn) | nt | nt | nt | i | nt | ?
Cc1cccc(N2CCN(C(=O)c3ccc4ncsc4c3)CC2)c1C | i | i | i | i | i | 11µM
CCOc1cc2c(cc1OCC)C(c1ccc(F)cc1)NCC2 (stereo not drawn) | i | i | nt | nt | i | i
Cc1c(C(=O)NC2CCN(Cc3ccccc3)C2)oc2c(Cl)cccc12 (stereo not drawn) | i | i | 3.5µM | i | i | i
CCC(C)(C)NC(=O)C(c1ccccn1)N(C(=O)c1csnn1)c1ccc(C)cc1 (stereo not drawn) | i | i | i | i | -33.9 | i[0.397 µM]
Cc1ccc(S(=O)(=O)N(C)CCN(C)c2nc(-c3cccs3)nc3ccccc23)cc1 | i | nt | nt | nt | nt | nt
O=C(CN1CCN(CC(=O)Nc2ccccc2C(F)(F)F)CC1)Nc1ccccc1F | i | i | i | i | i | i
C=C1C=CS(=O)(=O)N(C(C)C(=O)OC)C1 (stereo not drawn) | nt | nt | nt | i | nt | nt
O=C(CCCn1c(=O)c2ccccc2n(Cc2ccccc2)c1=O)NCc1ccco1 | i | i | i | i | i | i
CC(=O)c1ccc(Nc2c3ccccc3cc3occc23)cc1 | nt | nt | nt | i | nt | nt
Cc1cccc(C(O)C(O)c2cccc(C)n2)n1 (stereo not drawn) | i | i | nt | nt | -84.6 | i
Cc1nn(C2CCS(=O)(=O)C2)c(C)c1C=O (stereo not drawn) | i | i | i | i | -35.7 | i
COc1ccc(Cl)cc1CC1(C)C(=O)Nc2c(Cl)cccc21 (stereo not drawn) | i | i | nt | nt | i | 28µM
O=C(O)CC1(CC(=O)Nc2ccc(Br)cc2)CCCCC1 | i | i | i | i | i | 11µM
COc1ccccc1C(=O)NCCSCc1ccccc1Cl | i | i | i | i | i | 13µM
O=C(O)c1cccc(N/N=C/c2ccc(F)c(F)c2)c1 | i | i | i | i | i | 25µM
COc1ccc(NC(=O)c2cc3c(CO)cnc(C)c3oc2=Nc2cccc(C)c2)c(OC)c1 | i | i | i | i | -37.1 | i
Cn1nc(-c2ccc(Cl)cc2)c2cc(C(=O)NCC3CCCO3)sc21 (stereo not drawn) | ? | i | i | i | i | 22.4µM
COc1cc(-c2nc(Cn3nnc(C(=O)Nc4cccc(Cl)c4)c3C)c(C)o2)cc(OC)c1OC | nt | nt | nt | i | nt | i
Brc1cccc(-c2nnn3c2nc(NCc2ccc4c(c2)OCO4)c2ccccc23)c1 | nt | nt | nt | i | nt | i
COc1cc(-c2coc3c(C(=O)NC4CCCCC4)cccc23)ccc1O | i | i | nt | nt | i | 35.5µM
SMILES | aSyn rescue | Akt phos inh | Mito fusion yeast | Apoferritin bind | CCT chaperon mod | TDP43 rescue
COCCN=c1scc(-c2ccccc2)n1/N=C/c1c[nH]c2ccccc12 | i | i | ? | i | i | 11µM
CCn1c(C(=O)N2CCCC(C(=O)N3CCN(c4ccccc4)CC3)C2)cc2sccc21 (stereo not drawn) | nt | nt | nt | i | nt | ?
CCCN1CNc2c(c(=O)[nH]c(=S)n2CCc2ccc(OC)cc2OC)C1 | i | nt | nt | nt | nt | nt
CC1CCN(S(=O)(=O)c2cn(CC(=O)Nc3ccc(F)c(Cl)c3)c(=O)c3ccccc23)CC1 | nt | nt | nt | i | nt | i
C=C1CC2C(=O)N(Cc3cc(OC)ccc3OC)C(C(=O)OCC)C1N2C (stereo not drawn) | nt | nt | nt | i | nt | nt
CCN1CCN(C(=S)c2ccc(SC)cc2)CC1 | i | i | i | i | i | i
CN(N=O)c1ccc2c(c1)Cc1ccccc1-2 | i | nt | nt | nt | nt | nt
Cc1cc(C)c2c(=O)cc(C(=O)Nc3ccccc3C(F)(F)F)oc2c1 | nt | nt | nt | i | nt | i
O=C(C1COc2ccccc2O1)N1CCN(c2ccccc2)CC1 (stereo not drawn) | i | i | i | i | i | 25.1µM
Cc1c(C(=O)N(C)C2CCCCC2)sc2nc3ccc(N)cc3n12 | nt | nt | nt | i | nt | nt
Cc1ccc(CN2C(=O)c3oc4ccc(C)cc4c(=O)c3C2c2ccc(O)cc2)cc1 (stereo not drawn) | nt | nt | nt | i | nt | i
COc1ccc(C(=O)Nc2nc3ccc(S(C)(=O)=O)cc3s2)cc1 | i | -85.0% | i | i | i | i
Nc1ccc(Nc2ccccc2)c(Cl)c1 | i | i | i | 7.9µM | i | i
O=C(O)c1ccc(/C=N/Nc2cccc(C(F)(F)F)c2)cc1 | i | i | i | i | i | ?
CCCNC(=O)C(Cc1ccccc1C)NC(=O)c1ccc(C#N)cc1 (stereo not drawn) | i | i | i | nt | -38 | i
c1ccc(Nc2nnc(SCc3cccc4ccccc34)s2)cc1 | i | -114% | i | i | i | i
CCN(CC)CCCNC(=O)c1nn(C)c2c1CSc1ccccc1-2 | nt | nt | nt | i | nt | i
CN(C(=O)c1cccc(NC(=O)Cc2ccc([N+](=O)[O-])cc2)c1)C1CCCCC1 | i | i | nt | nt | i | i
COc1ccc(C(=O)NC(=S)NNC(=O)c2cnccn2)cc1 | ? | i | i | i | i | ?
CC1(C(=O)NS(=O)(=O)c2ccc(Cl)cc2)CCN1C(=O)Cc1cccc2ccccc12 (stereo not drawn) | i | i | nt | nt | i | i
CNC(=O)c1ccccc1NC(=O)c1ccc(C)c(S(=O)(=O)N2CCCCC2)c1 | i | -112% | i | i | i | i
CC12CCC(C/C1=N/OC(=O)c1cccc([N+](=O)[O-])c1)C2(C)C (stereo not drawn) | i | i | i | ? | i | i
Cc1ccc(S(=O)(=O)c2ccc(Cl)cc2)cc1S(N)(=O)=O | i | i | i | i | -71.1 | i
CCC(=O)NC(=S)Nc1cccc(NC(=O)c2ccccc2Cl)c1 | i | i | i | i | i | 14µM
O=C(O)c1ccc2c(ccc3nn(-c4ccc(/C=C/c5ccc(-n6nc7ccc8cc(C(=O)O)ccc8c7n6)cc5[S+](=O)([O-])[O-])c([S+](=O)([O-])[O-])c4)nc32)c1 | i | nt | nt | nt | nt | nt
CC(=O)Nc1sc(NC(=O)c2ccco2)nc1-c1cccs1 | i | i | i | i | i | i
Cc1cc(C)cc(Nc2c3c(nc4ncnn24)CCC3)c1 | ? | i | i | i | i | ?

From PubChem
